The supplement of paper PMC10849652
About 7,900 targets were measured; listed, in parts, are those with a hit and a random draw of the rest. About 0.6% of all pairs of compound and target were hits.

What was measured:
Test in all cases: log2 fold change, soluble protein after heating vs DMSO (PISA); higher = thermal stabilisation; K562 cells, 10 uM, 30 min; active = over 0.2 and 3.5 SD of the protein, either way, in both replicates (recomputed)
[1] = compound: CC[C@@H]1C(=O)N(C)c2cnc(Nc3ccc(C(=O)NC4CCN(C)CC4)cc3OC)nc2N1C1CCCC1
In short: (§1)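 K562 cells at 2×10^6 cells/mL were given 10 μM compound for 30 min. Aliquots then went through 3 min of heating across 48°C-58°C, were pooled, and were extracted in PBS with 0.5% NP-40 at 4°C, and the supernatant after 21,000xg for 90 min was quantified by TMTpro 16plex LC-MS/MS with channel sums equalised. Thermal stability relative to control samples, from duplicates, is given as log2 fold change.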

volasertib = compound: CC[C@@H]1C(=O)N(C)c2cnc(Nc3ccc(C(=O)N[C@H]4CC[C@H](N5CCN(CC6CC6)CC5)CC4)cc3OC)nc2N1C(C)C [volasertib]
In short: as §1

[2] = compound: CC[C@H](C)N1C=C(C2=C(C=C(C=C21)C3=CN=C(C=C3)N4CCNCC4)C(=O)NCC5=C(C=C(NC5=O)C)C)C
In short: as §1

epoxomicin = compound: CC[C@H](C)[C@@H](C(=O)N[C@@H]([C@@H](C)O)C(=O)N[C@@H](CC(C)C)C(=O)[C@]1(CO1)C)NC(=O)[C@H]([C@@H](C)CC)N(C)C(=O)C [epoxomicin]
In short: as §1

[3] = compound: CCn1c(C(=O)N(C2CC2)C2CC2)cc2c3c(ncn3C)c(Nc3cc(C)n(C)n3)nc21
In short: as §1

[4] = compound: CCn1cc(-c2ccnc3[nH]c(-c4cccc(CN(C)C)c4)cc23)c(-c2ccc(NC(=O)N(C)C)cc2)n1
In short: as §1

[5] = compound: CN(C)CC(=O)Nc1ccc2[nH]c(=O)c3ccccc3c2c1
In short: as §1

rosiglitazone = compound: CN(CCOC1=CC=C(C=C1)C[C@H]2C(=O)NC(=O)S2)C3=CC=CC=N3 (racemic) [rosiglitazone]
In short: as §1

[6] = compound: CN1C2=C(C3=C1C(=O)N(N=C3)CC4=CC(=CC=C4)N)SC(=C2)S(=O)C
In short: as §1

[7] = compound: CN1CCC(CNc2ccc3ncc(-c4cccc(OC(F)(F)F)c4)n3n2)CC1
In short: as §1

saracatinib = compound: CN1CCN(CCOc2cc(OC3CCOCC3)c3c(Nc4c(Cl)ccc5c4OCO5)ncnc3c2)CC1 [saracatinib]
In short: as §1

sotrastaurin = compound: CN1CCN(c2nc(C3=C(c4c[nH]c5ccccc45)C(=O)NC3=O)c3ccccc3n2)CC1 [sotrastaurin]
In short: as §1

alvocidib = compound: CN1CC[C@H](c2c(O)cc(O)c3c(=O)cc(-c4ccccc4Cl)oc23)[C@H](O)C1 [alvocidib]
In short: as §1

Tubastatin A = compound: CN1CCc2c(c3ccccc3n2Cc2ccc(C(=O)NO)cc2)C1 [Tubastatin A]
In short: as §1

[8] = compound: CNC(=O)C1=CC=CC=C1NC2=NC(=NC=C2Cl)NC3=C(C=C(C=C3)N4CCOCC4)OC
In short: as §1

defactinib = compound: CNC(=O)c1ccc(Nc2ncc(C(F)(F)F)c(NCc3nccnc3N(C)S(C)(=O)=O)n2)cc1 [defactinib]
In short: as §1

rucaparib = compound: CNCc1ccc(-c2[nH]c3cc(F)cc4c3c2CCNC4=O)cc1 [rucaparib]
In short: as §1

[9] = compound: CNc1nc(-c2ccc3c(N)n[nH]c3c2)cc(N2C[C@@H](C(=O)NC3CCCCC3)CC[C@H]2C)n1
In short: as §1

encorafenib = compound: COC(=O)N[C@@H](C)CNc1nccc(-c2cn(C(C)C)nc2-c2cc(Cl)cc(NS(C)(=O)=O)c2F)n1 [encorafenib]
In short: as §1

[10] = compound: COC(=O)[C@H](CCSC)NC(=O)C1=C(C=C(C=C1)NC[C@H](CS)N)C2=CC=CC=C2
In short: as §1

Measured: log2 fold change

CPT2 (UniProt P23786)
UniProt P23786, sequence (P23786 whole entry, looked up): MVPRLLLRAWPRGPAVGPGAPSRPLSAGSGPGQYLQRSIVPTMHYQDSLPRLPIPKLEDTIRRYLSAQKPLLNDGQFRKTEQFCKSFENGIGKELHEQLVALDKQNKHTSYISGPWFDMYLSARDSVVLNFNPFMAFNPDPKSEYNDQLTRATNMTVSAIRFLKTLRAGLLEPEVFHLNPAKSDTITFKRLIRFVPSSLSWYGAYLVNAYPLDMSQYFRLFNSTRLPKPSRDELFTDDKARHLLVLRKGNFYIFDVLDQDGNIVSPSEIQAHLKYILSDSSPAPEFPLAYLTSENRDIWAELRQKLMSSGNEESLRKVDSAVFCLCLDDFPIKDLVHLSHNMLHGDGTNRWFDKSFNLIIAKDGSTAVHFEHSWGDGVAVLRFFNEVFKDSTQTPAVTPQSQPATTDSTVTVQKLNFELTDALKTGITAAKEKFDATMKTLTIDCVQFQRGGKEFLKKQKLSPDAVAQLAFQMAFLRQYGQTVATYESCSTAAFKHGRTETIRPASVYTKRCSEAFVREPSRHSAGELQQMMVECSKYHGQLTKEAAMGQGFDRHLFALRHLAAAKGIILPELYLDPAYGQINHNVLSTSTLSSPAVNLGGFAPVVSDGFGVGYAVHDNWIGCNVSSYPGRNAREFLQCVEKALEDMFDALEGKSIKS
inactive: [1] 0.235 | [2] -0.019 | epoxomicin 0.011 | [3] 0.109 | [4] 0.384 | [5] 0.088 | rosiglitazone 0.056 | [6] -0.136 | saracatinib -0.089 | sotrastaurin -0.136 | alvocidib -0.062 | Tubastatin A 0.032 | [8] 0.147 | defactinib -0.164 | rucaparib -0.096 | [9] 0.363 | encorafenib -0.074 | [10] -0.057
active: volasertib 0.912 | [7] -0.613

COASY isoform 2 (UniProt Q13057)
UniProt Q13057, sequence (Q13057 whole entry, looked up): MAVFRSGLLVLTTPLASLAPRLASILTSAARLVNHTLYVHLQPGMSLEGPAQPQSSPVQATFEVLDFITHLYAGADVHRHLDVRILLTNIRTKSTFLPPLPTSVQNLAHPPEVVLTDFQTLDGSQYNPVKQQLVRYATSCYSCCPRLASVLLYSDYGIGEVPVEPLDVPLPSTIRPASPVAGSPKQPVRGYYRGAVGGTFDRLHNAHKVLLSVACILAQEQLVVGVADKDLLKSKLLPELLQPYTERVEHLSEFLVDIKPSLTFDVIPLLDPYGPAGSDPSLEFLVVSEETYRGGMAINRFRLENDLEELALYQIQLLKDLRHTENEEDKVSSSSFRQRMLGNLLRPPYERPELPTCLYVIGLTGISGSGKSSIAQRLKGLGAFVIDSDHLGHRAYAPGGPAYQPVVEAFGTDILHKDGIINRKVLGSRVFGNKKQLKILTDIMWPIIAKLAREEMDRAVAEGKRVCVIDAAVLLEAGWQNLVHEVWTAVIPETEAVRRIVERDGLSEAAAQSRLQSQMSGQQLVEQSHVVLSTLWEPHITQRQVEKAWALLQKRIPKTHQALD
inactive: [1] -0.068 | [2] 0.027 | epoxomicin -0.013 | [3] 0.061 | [4] -0.052 | [5] 0.038 | rosiglitazone 0.017 | [6] -0.08 | [7] -0.132 | saracatinib 0.003 | sotrastaurin -0.001 | alvocidib -0.12 | Tubastatin A -0.001 | [8] 0.035 | defactinib -0.065 | rucaparib 0.011 | [9] -0.03 | encorafenib 0.034 | [10] -0.029
active: volasertib -0.266

CHD3 isoform 3 (UniProt Q12873)
UniProt Q12873, sequence (Q12873 whole entry, looked up): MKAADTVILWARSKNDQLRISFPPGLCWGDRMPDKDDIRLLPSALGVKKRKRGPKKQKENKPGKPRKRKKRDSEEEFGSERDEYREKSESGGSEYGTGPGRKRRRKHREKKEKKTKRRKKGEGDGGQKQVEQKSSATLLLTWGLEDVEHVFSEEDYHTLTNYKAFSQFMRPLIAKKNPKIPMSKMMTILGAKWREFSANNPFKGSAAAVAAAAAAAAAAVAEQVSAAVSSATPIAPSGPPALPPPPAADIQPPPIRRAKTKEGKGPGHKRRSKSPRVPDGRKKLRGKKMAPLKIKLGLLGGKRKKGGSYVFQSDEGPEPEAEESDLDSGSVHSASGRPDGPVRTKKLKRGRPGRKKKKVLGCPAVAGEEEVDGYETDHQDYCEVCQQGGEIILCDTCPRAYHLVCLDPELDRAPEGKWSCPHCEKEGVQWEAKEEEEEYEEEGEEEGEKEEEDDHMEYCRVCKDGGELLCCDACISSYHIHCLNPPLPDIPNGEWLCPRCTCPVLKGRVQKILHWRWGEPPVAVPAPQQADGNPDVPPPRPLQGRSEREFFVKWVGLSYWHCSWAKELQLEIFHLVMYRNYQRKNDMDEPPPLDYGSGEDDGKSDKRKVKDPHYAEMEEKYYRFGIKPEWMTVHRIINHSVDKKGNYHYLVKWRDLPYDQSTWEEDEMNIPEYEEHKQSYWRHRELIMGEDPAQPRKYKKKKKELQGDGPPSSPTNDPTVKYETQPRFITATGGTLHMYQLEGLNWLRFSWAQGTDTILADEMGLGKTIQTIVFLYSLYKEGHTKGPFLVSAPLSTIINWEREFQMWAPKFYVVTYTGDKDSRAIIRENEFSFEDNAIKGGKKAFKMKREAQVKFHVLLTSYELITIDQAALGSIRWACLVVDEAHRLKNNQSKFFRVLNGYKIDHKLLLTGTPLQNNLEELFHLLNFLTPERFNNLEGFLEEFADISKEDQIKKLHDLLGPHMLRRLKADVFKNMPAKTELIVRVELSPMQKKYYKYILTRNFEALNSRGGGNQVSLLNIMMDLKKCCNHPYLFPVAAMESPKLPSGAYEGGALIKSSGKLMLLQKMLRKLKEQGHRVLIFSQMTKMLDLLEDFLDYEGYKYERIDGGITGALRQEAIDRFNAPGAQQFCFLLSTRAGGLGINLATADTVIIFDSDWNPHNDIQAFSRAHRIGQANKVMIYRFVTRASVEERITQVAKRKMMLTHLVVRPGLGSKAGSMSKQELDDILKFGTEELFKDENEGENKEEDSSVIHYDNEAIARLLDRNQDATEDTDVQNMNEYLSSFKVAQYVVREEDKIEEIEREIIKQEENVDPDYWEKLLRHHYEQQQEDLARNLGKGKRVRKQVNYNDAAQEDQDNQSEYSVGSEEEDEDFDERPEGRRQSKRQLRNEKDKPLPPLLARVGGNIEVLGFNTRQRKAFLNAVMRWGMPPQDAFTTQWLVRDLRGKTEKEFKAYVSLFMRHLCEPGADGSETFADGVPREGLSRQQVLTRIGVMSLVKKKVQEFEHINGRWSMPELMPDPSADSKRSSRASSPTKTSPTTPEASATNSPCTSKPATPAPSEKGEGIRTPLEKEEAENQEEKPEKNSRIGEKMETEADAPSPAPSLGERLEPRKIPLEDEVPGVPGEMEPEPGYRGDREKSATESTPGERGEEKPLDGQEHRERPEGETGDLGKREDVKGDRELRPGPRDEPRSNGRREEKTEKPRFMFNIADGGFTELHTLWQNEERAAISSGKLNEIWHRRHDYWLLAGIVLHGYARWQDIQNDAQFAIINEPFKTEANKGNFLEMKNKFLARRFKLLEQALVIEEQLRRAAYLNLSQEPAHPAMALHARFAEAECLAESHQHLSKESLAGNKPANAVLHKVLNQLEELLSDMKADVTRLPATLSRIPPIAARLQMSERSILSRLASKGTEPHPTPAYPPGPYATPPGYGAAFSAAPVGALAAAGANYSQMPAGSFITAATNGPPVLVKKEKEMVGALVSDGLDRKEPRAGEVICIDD
active: volasertib -0.757
inactive: [1] -0.093 | [2] 0.149 | epoxomicin 0.017 | [3] -0.042 | [4] 0.067 | [5] 0.126 | rosiglitazone 0.048 | [6] 0.099 | [7] -0.144 | saracatinib -0.067 | sotrastaurin -0.312 | alvocidib -0.12 | Tubastatin A 0.096 | [8] -0.029 | defactinib -0.253 | rucaparib 0.134 | [9] -0.024 | encorafenib 0.136 | [10] -0.087

CDK11B (UniProt P21127)
UniProt P21127, sequence (P21127 whole entry, looked up): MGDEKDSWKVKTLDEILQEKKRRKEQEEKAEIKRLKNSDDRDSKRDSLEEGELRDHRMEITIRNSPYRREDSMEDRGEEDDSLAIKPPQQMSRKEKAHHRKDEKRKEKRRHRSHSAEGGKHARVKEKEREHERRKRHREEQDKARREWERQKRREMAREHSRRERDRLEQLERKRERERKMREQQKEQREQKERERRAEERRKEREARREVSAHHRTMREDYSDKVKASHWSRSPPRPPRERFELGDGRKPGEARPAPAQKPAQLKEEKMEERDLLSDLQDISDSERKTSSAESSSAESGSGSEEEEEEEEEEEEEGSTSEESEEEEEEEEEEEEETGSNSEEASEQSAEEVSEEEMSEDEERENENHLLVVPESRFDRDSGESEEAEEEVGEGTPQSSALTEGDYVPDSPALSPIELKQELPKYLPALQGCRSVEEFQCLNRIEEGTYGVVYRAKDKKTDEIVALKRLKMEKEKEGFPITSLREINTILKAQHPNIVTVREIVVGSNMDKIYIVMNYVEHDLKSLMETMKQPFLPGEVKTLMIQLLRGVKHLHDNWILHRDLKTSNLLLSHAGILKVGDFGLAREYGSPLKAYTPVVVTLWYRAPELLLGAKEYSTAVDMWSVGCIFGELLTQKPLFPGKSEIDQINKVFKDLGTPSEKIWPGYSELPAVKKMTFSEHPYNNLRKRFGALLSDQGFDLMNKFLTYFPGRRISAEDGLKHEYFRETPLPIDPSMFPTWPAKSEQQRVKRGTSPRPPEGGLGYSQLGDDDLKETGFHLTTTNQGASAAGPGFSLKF
inactive: [1] 0.087 | volasertib 0.047 | [2] 0.028 | epoxomicin -0.072 | [3] -0.07 | [4] -0.01 | [5] -0.107 | rosiglitazone 0.004 | [6] 0.005 | [7] 0.094 | saracatinib -0.039 | sotrastaurin 0.035 | alvocidib 0.157 | Tubastatin A 0.137 | [8] -0.098 | defactinib -0.162 | rucaparib -0.323 | [9] -0.052 | encorafenib 0.077 | [10] -0.039

CHMP4B (UniProt Q9H444)
UniProt Q9H444, sequence (Q9H444 whole entry, looked up): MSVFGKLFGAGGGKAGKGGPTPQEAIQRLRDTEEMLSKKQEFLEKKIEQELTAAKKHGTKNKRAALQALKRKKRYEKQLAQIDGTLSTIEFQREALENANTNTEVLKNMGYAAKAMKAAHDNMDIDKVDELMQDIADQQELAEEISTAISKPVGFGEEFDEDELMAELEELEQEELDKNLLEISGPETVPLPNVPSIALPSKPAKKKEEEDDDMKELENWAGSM
inactive: [1] -0.05 | volasertib 0.062 | [2] -0.044 | epoxomicin -0.008 | [3] 0.043 | [4] -0.065 | [5] -0.053 | rosiglitazone -0.031 | [6] -0.057 | [7] -0.033 | saracatinib 0.021 | sotrastaurin -0.061 | alvocidib 0.017 | Tubastatin A -0.024 | [8] -0.026 | defactinib -0.017 | rucaparib 0.02 | [9] -0.019 | encorafenib -0.055 | [10] 0.054

CD151 (UniProt P48509)
active: [1] 0.277
inactive: volasertib 0.157 | [2] -0.068 | epoxomicin 0.041 | [3] -0.011 | [4] -0.058 | [5] 0 | rosiglitazone 0.017 | [6] -0.095 | [7] 0.248 | saracatinib 0.045 | sotrastaurin 0.116 | alvocidib -0.049 | Tubastatin A -0.012 | [8] 0.092 | defactinib -0.065 | rucaparib -0.097 | [9] 0.03 | encorafenib 0.031 | [10] 0.001

CDC123 (UniProt O75794)
UniProt O75794, sequence (O75794 whole entry, looked up): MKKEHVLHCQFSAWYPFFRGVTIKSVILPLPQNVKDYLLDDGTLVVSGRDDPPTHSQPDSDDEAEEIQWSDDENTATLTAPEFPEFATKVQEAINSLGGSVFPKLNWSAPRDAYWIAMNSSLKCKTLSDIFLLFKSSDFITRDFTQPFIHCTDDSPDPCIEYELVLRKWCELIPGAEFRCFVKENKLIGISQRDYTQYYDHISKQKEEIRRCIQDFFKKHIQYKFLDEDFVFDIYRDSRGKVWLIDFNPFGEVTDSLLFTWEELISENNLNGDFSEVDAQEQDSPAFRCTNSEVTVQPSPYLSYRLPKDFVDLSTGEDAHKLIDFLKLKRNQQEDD
inactive: [1] 0.06 | volasertib -0.002 | [2] 0.07 | epoxomicin 0.137 | [3] -0.012 | [4] -0.021 | [5] 0.015 | rosiglitazone 0.034 | [6] -0.009 | [7] -0.1 | saracatinib -0.039 | sotrastaurin 0.073 | alvocidib -0.033 | Tubastatin A 0.075 | [8] -0.043 | defactinib 0.008 | rucaparib -0.017 | [9] -0.041 | encorafenib 0.052 | [10] -0.032

CSK (UniProt P41240)
UniProt P41240, sequence (P41240 whole entry, looked up): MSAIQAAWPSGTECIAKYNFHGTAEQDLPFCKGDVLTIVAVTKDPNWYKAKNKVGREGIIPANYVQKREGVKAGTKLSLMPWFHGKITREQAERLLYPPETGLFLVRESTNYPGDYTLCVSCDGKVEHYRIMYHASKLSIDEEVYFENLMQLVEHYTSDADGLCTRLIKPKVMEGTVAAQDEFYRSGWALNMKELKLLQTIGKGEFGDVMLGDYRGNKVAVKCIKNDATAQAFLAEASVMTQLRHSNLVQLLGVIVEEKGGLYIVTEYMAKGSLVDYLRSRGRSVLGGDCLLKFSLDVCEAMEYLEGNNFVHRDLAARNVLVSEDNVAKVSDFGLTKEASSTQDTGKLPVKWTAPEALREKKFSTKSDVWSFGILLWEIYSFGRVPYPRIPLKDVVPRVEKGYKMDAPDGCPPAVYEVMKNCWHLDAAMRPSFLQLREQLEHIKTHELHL
inactive: [1] -0.132 | [2] 0.05 | epoxomicin 0.014 | [3] -0.013 | [4] -0.075 | [5] 0.024 | rosiglitazone 0.032 | [6] -0.011 | [7] -0.147 | saracatinib -0.01 | sotrastaurin -0.069 | alvocidib -0.102 | Tubastatin A 0.048 | [8] 0.097 | defactinib -0.105 | rucaparib -0.008 | [9] 0.007 | encorafenib 0.013 | [10] -0.048
active: volasertib -0.306
